This is an account of results in PubChem BioAssay (NCATS).

The nature of assay [1]: Primary qHTS for inhibitors of SARS-S pseudo-typed particle cell entry (AID 1479145). Also: nearly all actives have a fitted effect of over 45% in size. As to activity change, negative = inhibition: % is scaled to controls: 0 for no effect and ±100 for the full control effect. To be noted: SARS-S pseudotyped particle cell entry, luciferase reporter; series mostly up to 57.1 µM.
Assay [2] is described as follows: Primary qHTS for Vero E6 cytotoxicity: counterscreen for inhibitors of SARS-S pseudo-typed particle cell entry (AID 1479150). To be noted: cell viability; series mostly up to 57.1 µM.
The nature of assay [3]: Cytotoxicity counterscreen for inhibitors of SARS-CoV-2 cell entry (AID 1645845). Also: nearly all actives have a fitted effect of over 50% in size. The note with it: cell viability (SARS-CoV-2 entry assay cells); series mostly up to 57.1 µM. The method in brief: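 HEK293-ACE2 cells (Expi293F stably expressing human ACE2) seeded overnight, then compound for 1 h plus 48 h at 37C. Viability as ATP content by luminescence; normalized to wells with cells and media-only wells.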

Assay [4] can be described thus: Primary qHTS for Huh7 cytotoxicity: counterscreen for inhibitors of MERS-S pseudotyped particle cell entry (AID 1479147). Also: potency is read from the fitted curve at half-maximal effect. To be noted: cell viability read-out; series mostly up to 57.1 µM.
Assay [5] can be described thus: Primary qHTS for inhibitors of MERS-S pseudo-typed particle cell entry (AID 1479149). Also: nearly all actives have a fitted effect of over 60% in size. Also: potency is read from the fitted curve at half-maximal effect. As to activity change, negative = inhibition: % is scaled to controls: 0 for no effect and ±100 for the full control effect. To be noted: MERS-S pseudotyped particle entry, luciferase; series mostly up to 57.1 µM.
Assay [6] is described as follows: Confirmatory qHTS for VERO E6 Cytotoxicity Assay: Counterscreen for SARS-CoV-2 CPE Assay (AID 1508605). Also: % is scaled to controls: 0 for no effect and ±100 for the full control effect; nearly all actives have a fitted effect of over 60% in size. To be noted: cell viability luminescence; series mostly up to 20 µM.
Assay [7] can be described thus: Primary qHTS to identify inhibitors of SARS-CoV-2 cell entry (AID 1645846). Also: nearly all actives have a fitted effect of over 45% in size. Also: potency is read from the fitted curve at half-maximal effect. The note with it: SARS-CoV-2 pseudovirus cell entry assay, luminescence; activity change, negative = inhibition: at 57.1 µM (top of the series) unless noted. Put shortly:
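Using luciferase-reporting pseudoviruses carrying Wuhan-Hu-1 spike, the screen tracks entry into stably ACE2-expressing cells over 48 hr. Activity is expressed relative to spike particles versus particles lacking any fusion protein.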

The target of assay [8] is Cytochrome P450 2D6 (Homo sapiens) (UniProt P10635). As to the kind of experiment: Cytochrome P450 family 2 subfamily D member 6 (CYP2D6) small molecule antagonists: luciferase biochemical (cell-free) qHTS assay (AID 1645840; active = well fitted curve in the direction sought with a large enough effect in the repeat runs; an effect the other way counts as inactive or inconclusive; also: % is scaled to controls: 0 for no effect and ±100 for the full control effect; nearly all actives have a fitted effect of over 55% in size). To be noted: P450-Glo CYP2D6 enzyme, luciferin luminescence, 1 h; series mostly up to 57.4 µM. The method in brief:
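P450-Glo luminescent screen: recombinant CYP2D6 enzyme–proluciferin substrate mix preincubated with compound 10 min at room temperature, then NADPH regeneration added for 1 h at room temperature. Detection reagent added for 20 min; luciferin light read as relative luminescence units.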

For assay [9], the target named is Cytochrome P450 2C9 (Homo sapiens) (UniProt P11712). As to the kind of experiment: Cytochrome P450 family 2 subfamily C member 9 (CYP2C9) small molecule antagonists: luciferase biochemical (cell-free) qHTS assay (AID 1645842; active = well fitted curve in the direction sought with a large enough effect in the repeat runs; an effect the other way counts as inactive or inconclusive; also: % is scaled to controls: 0 for no effect and ±100 for the full control effect; nearly all actives have a fitted effect of over 55% in size). To be noted: P450-Glo CYP2C9 enzyme assay, luciferin luminescence; series mostly up to 57.4 µM. Put shortly: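 Luminescence, after 20 min with luciferin detection reagent, reflected CYP2C9 turnover during a 1 h NADPH-driven reaction at 37C. Enzyme-substrate mix contained 0.4% bovine serum albumin and was preincubated with compound 10 min at room temperature.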
Cytochrome P450 2C9 (Homo sapiens), sequence (P11712 whole entry, looked up): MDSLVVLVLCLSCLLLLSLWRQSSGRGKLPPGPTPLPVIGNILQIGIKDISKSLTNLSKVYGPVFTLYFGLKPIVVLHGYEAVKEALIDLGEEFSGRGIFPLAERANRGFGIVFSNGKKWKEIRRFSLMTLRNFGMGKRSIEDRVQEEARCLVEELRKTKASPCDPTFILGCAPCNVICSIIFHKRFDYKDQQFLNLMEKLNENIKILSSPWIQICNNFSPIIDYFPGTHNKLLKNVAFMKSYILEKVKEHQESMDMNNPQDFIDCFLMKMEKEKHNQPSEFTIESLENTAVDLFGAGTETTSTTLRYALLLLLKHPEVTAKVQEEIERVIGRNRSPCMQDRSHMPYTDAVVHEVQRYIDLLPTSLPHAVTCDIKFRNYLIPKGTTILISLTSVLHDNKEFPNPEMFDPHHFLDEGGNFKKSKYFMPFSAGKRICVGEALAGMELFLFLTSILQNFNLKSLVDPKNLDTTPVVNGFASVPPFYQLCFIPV

Assay [10] deals with Glutathione peroxidase 1 (Homo sapiens) (UniProt P07203). Kind of assay: Primary qHTS Assay for Inhibitors of Recombinant Selenoprotein Glutathione Peroxidase 1 (GPX1) (AID 1845191; active = well fitted curve in the direction sought with a large enough effect; an effect the other way counts as inactive or inconclusive; also: % is scaled to controls: 0 for no effect and ±100 for the full control effect; nearly all actives have a fitted effect of over 65% in size). The note with it: recombinant GPX1, GR-coupled NADPH fluorescence, 15 min; series mostly up to 48.8 µM. Put shortly:
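GR-coupled assay: compounds preincubated 30 min at room temperature with GPX1, then reaction started with CHP; final 10 nM GPX1, 1 mM GSH, 0.5 mM CHP, 0.5 mM NADPH, 100 nM GR, 0.01% BSA, pH 7.5 Tris buffer. NADPH fluorescence (340/450 nm) read at 0 and 15 min.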

Assay [11] can be described thus: Confirmatory qHTS to identify inhibitors of SARS-CoV-2 cell entry (AID 1645844). Also: potency is read from the fitted curve at half-maximal effect; nearly all actives have a fitted effect of over 45% in size. The note with it: SARS-CoV-2 pseudotyped particle cell entry, luciferase; series mostly up to 57.2 µM. Put shortly:
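HEK293-ACE2 cells were pretreated 1 h with compound, then infected with MLV-based pseudoparticles bearing C-terminally truncated Wuhan-Hu-1 spike for 48 h at 37C; luciferase luminescence normalized to spike PP and bald PP wells.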

Assay [12] in a line: VSVG counterscreen qHTS to identify inhibitors of SARS-CoV-2 cell entry (AID 1645847). Also: potency is read from the fitted curve at half-maximal effect; nearly all actives have a fitted effect of over 65% in size. The note with it: VSV-G pseudotyped particle entry, luciferase; series mostly up to 57.2 µM. The method in brief:
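Entry of VSV-G pseudotyped particles into human ACE2-expressing HEK293 cells was measured by luciferase luminescence 48 h after infection, with compound added 1 h beforehand.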

Where “and” joins values, the source holds several entries; their conditions need not be identical. Equal entries are not always repeated. Inconclusive results are not listed. Calls of active or inactive are those of the source. Unless noted, calls follow the shape of the full dose curve. Numbered stars: 1 amine (or outer) side, 2 acyl side, 3 side chain; on linkers, the order of the positions; unused ones are H or OH. Bridge positions count the residues as written; N and C are the ends. Square brackets hold non-standard residues; d marks the D form. Peptide text beside a SMILES is read from it. * marks the point of attachment. ξ: configuration not given here. pTerphenylCO(4''-OnC5H11) = CCCCCOc1ccc(-c2ccc(-c3ccc(C(=O)*)cc3)cc2)cc1; ξOrn(4,5-diOH) = O=C(C(CC(O)C(O)N[*:3])N[*:1])[*:2]; ξhTyr(βξ-OH,γξ-OH) = NC(C(=O)O)C(O)C(O)c1ccc(O)cc1; ξPro(3ξ-OH,4ξ-Me) = CC1CNC(C(=O)O)C1O; Hyp = O=C(O)[CH]1C[CH](O)CN1

Cytochrome P450 2D6 (Homo sapiens), sequence (P10635 whole entry, looked up): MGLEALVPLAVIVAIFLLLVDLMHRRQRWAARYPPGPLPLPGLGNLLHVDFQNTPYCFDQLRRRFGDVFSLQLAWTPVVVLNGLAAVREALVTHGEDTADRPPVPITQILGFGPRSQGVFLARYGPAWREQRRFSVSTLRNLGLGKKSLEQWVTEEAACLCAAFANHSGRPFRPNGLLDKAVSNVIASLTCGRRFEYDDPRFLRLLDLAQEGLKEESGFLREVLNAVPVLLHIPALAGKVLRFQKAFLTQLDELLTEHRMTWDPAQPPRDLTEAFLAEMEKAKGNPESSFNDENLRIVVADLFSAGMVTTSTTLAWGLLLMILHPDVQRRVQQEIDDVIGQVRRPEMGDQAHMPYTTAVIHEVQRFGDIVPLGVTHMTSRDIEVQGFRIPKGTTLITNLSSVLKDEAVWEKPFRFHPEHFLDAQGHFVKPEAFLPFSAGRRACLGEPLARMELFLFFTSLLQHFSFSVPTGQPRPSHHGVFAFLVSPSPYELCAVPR
Glutathione peroxidase 1 (Homo sapiens), sequence (P07203 whole entry, looked up): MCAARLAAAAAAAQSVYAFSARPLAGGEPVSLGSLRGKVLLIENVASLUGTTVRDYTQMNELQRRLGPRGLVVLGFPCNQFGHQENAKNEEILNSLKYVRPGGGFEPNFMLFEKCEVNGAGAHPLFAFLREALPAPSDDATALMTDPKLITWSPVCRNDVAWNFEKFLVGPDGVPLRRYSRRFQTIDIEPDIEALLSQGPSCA

As for `CCCCCCCCC=CCCCCCCCC(=O)NCCOC(=O)CC(C(=O)O)S(=O)(=O)O` (configuration not stated), the Potency entry in assay [1], in assay [2] and in assay [3] was “inactive” each time.

Consider `CC(C)(C)C(=O)OCOC(=O)[C@@H]1N2C(=O)[C@@H](N=CN3CCCCCC3)[C@H]2SC1(C)C`, for which the Potency result in [4], in assay [5] and in [2] was “inactive” each time.

Regarding `Cc1ccc(/C(=C\CN2CCCC2)c2cccc(/C=C/C(=O)O)n2)cc1`, the Potency result in assay [4], in assay [5] and in assay [2] was “inactive” each time.

On to `OCCOc1ccc(/C(=C(/CCCl)c2ccccc2)c2ccccc2)cc1`, for which the Potency entry in [4], in assay [5], in assay [2], in assay [6] and in assay [3] was “inactive” each time. The activity change, negative = inhibition in assay [7] was -9.9% and -6.02%.

Turning to `OCCN1CCN(CC/C=C2/c3ccccc3Sc3ccc(Cl)cc32)CC1`, the Potency in assay [4] was 22.4 µM (active).

For `CC(=O)OC1CC(OC2C(O)CC(OC3C(O)CC(OC4CCC5(C)C(CCC6C5CCC5(C)C(C7=CC(=O)OC7)CCC65O)C4)OC3C)OC2C)OC(C)C1O` (configuration not stated), the Potency entry in assay [1] and in assay [5] was “inactive” in each case. For the same compound, the activity change, negative = inhibition in assay [7] was -96.7%.

Regarding `NCCS[As](SCCN)c1ccc(Nc2nc(N)nc(N)n2)cc1`, the Potency result in assay [4], in [5], in [2], in assay [8], in assay [9] and in assay [3] was “inactive” in each case. In addition, the Potency result in [10] was “inactive”. In [7], the activity change, negative = inhibition is -25.6%.

`CC1(S(=O)(=O)O)CC(=O)c2ccccc2C1=O` (configuration not stated): the Potency result in assay [1] and in [2] was “inactive” each time.

For `Cc1cc(-c2ccc(N=Nc3ccc4c(S(=O)(=O)O)cc(S(=O)(=O)O)c(N)c4c3O)c(C)c2)ccc1N=Nc1ccc2c(S(=O)(=O)O)cc(S(=O)(=O)O)c(N)c2c1O`, the Potency result in assay [1] and in assay [5] was “inactive” each time. In assay [7], the activity change, negative = inhibition was -2.58%.

For the compound `CCCCCCCCCCCCCC[n+]1ccc(C)cc1`, in assay [4], the Potency entry was “inactive”.

Turning to `CN[C@@H]1[C@@H](O)[C@@H](O[C@@H]2[C@@H](O)[C@H](OC3O[C@H](CN)[C@@H](O)[C@H](O)[C@H]3O)[C@@H](N)C[C@H]2NC(=O)[C@@H](O)CN)OC[C@]1(C)O` (some centres not stated), the Potency result in assay [4], in assay [5] and in assay [2] was “inactive” each time.

For `CCCCCOc1ccc(-c2ccc(-c3ccc(C(=O)NC4CC(O)C(O)NC(=O)C5C(O)C(C)CN5C(=O)C(C(C)O)NC(=O)C(C(O)C(O)c5ccc(O)cc5)NC(=O)C5CC(O)CN5C(=O)C(C(C)O)NC4=O)cc3)cc2)cc1` (stereo not drawn) ({pTerphenylCO(4''-OnC5H11)}-[ξOrn(4,5-diOH)]T[Hyp][ξhTyr(βξ-OH,γξ-OH)]T[ξPro(3ξ-OH,4ξ-Me)]; lactam 1-C; configuration not given here), the Potency result in assay [4], in assay [2] and in [6] was “inactive” in each case. Also, the Potency in assay [5] is 11.2 µM (active).

With `CC[C@H](C)[C@@H]([C@@H](CC(=O)N1CCC[C@H]1[C@H](OC)[C@@H](C)C(=O)NCCc1ccccc1)OC)N(C)C(=O)[C@@H](NC(=O)[C@H](C(C)C)N(C)C)C(C)C`, in [4], the Potency result was “inactive”.

For the compound `O=[N+]([O-])c1ccc(Oc2ccc(N=C=S)cc2)cc1`, the Potency result in assay [4] is “inactive”.

As to `COc1ccc2c(c1)OC(C)(C)C(c1ccccc1)C2c1ccc(OCCN2CCCC2)cc1` (configuration not stated), the Potency entry in assay [1] and in assay [2] was “inactive” each time. For the same compound, the Potency in assay [7] was 15.8 µM (active).

As for `CC[N+](CC)(CC)CCC(O)(c1ccccc1)C1CCCCC1` (configuration not stated), the Potency entry in assay [4], in assay [5] and in assay [2] was “inactive” in each case.

As to `COc1ccc(CNc2nc(N3CCC[C@H]3CO)ncc2C(=O)NCc2ncccn2)cc1Cl`, the Potency result in assay [4], in [5] and in assay [2] was “inactive” throughout.

`Cc1ccc(C(=O)OCc2ccc([C@@H](CN)C(=O)Nc3ccc4cnccc4c3)cc2)c(C)c1`: the Potency entry in assay [4] is “inactive”.

Turning to `CC[C@]12C=CCN3CC[C@@]4(c5cc([C@@]6(C(=O)OC)CC7C[C@@H](C(C)(F)F)CN(Cc8c6[nH]c6ccccc86)C7)c(OC)cc5N(C)[C@H]4[C@@](O)(C(=O)OC)[C@@H]1OC(C)=O)[C@@H]32` (some centres not stated), the Potency entry in assay [4] was “inactive”.

`CC(=O)O[C@H]1C[C@@H]2CC[C@@H]3[C@H](CC[C@@]4(C)[C@H]3C[C@H](N3CC[N+](C)(C)CC3)[C@@H]4OC(C)=O)[C@@]2(C)C[C@@H]1N1CC[N+](C)(C)CC1`: the Potency result in assay [4], in [5] and in [2] was “inactive” each time.

Turning to `C(=C\c1ccncc1)/c1ccccc1`, the Potency result in [1], in assay [2] and in [7] was “inactive” each time.

Consider `S=C1SCN(Cc2ccccc2)CN1Cc1ccccc1`, for which the Potency in assay [4] is 35.5 µM (active).

On to `Nc1nc(NC2CC2)c2ncn([C@H]3C=C[C@@H](CO)C3)c2n1`, for which the Potency entry in assay [1], in assay [5] and in [7] was “inactive” each time.

With `CO[C@H]1C[C@H](O[C@@H]2[C@H](C)O[C@H](O[C@@H]3/C(C)=C/C[C@@H]4C[C@@H](C[C@]5(C=C[C@H](C)[C@@H](C6CCCCC6)O5)O4)OC(=O)[C@@H]4C=C(C)C(O)[C@H]5OC/C(=C\C=C\[C@@H]3C)[C@]54O)C[C@@H]2OC)O[C@@H](C)[C@@H]1O` (some centres not stated), the Potency entry in assay [4], in assay [5], in [2] and in assay [3] was “inactive” in each case. Moreover, the Potency in assay [11] was 2.71 µM (active); in assay [12], 1.36 µM (active).

Regarding `CCC(=O)O[C@@H](OP(=O)(CCCCc1ccccc1)CC(=O)N1C[C@H](C2CCCCC2)C[C@H]1C(=O)O)C(C)C` (some centres not stated), the outcome is “inactive [at 11.4 µM]” in assay [4], “inactive [at 11.4 µM]” in assay [5], “inactive [at 11.4 µM]” in [2] and “inactive [at 11.3 µM]” in assay [3].

Turning to `Cn1nnnc1SCC1=C(C(=O)O)N2C(=O)[C@@H](NC(=O)[C@H](OC=O)c3ccccc3)[C@H]2SC1`, the Potency result in [4], in assay [5], in assay [2] and in [3] was “inactive” each time.
